# In PubChem BioAssay (NCATS):
# Records with an inconclusive call do not appear. Calls of active or inactive are those of the source. Unless noted, calls follow the shape of the dose curve; as a rule, active = well fitted curve in the direction sought with a large enough effect; inconclusive = small, poorly fitted or top-dose-only effect, or another doubt; inactive = no such curve, though single readings can be large; an effect the other way counts as inactive or inconclusive.
# What was measured:
# [1] = Quantitative High-Throughput drug screen in 47 multiple myeloma cell lines against the NCATS MIPE library collection: XG6_PLB cell viability assay (AID 1919865); also: nearly all actives have a fitted effect of over 40% in size
# Method in brief: (§1)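 500 cells/well; MIPE 4.0 drugs pin-transferred; 48 h, 37C, 5% CO2. CellTiter-Glo, 5 min RT, luminescence. Controls: DMSO 100%, media 0%.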
# [2] = Quantitative High-Throughput drug screen in 47 multiple myeloma cell lines against the NCATS MIPE library collection: PCM6_Riken cell viability assay (AID 1919870); also: nearly all actives have a fitted effect of over 30% in size
# Method in brief: as §1
# [3] = Quantitative High-Throughput drug screen in 47 multiple myeloma cell lines against the NCATS MIPE library collection: RPMI8226_ATCC cell viability assay (AID 1919871); also: nearly all actives have a fitted effect of over 30% in size; also: potency is read from the fitted curve at half-maximal effect
# Method in brief: as §1
# [4] = Quantitative High-Throughput drug screen in 47 multiple myeloma cell lines against the NCATS MIPE library collection: OPM2_DSMZ cell viability assay (AID 1919872); also: nearly all actives have a fitted effect of over 30% in size
# Method in brief: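 Myeloma cell lines, 500 cells per well, exposed to MIPE 4.0 library compounds for 48 h at 37C, 5% CO2. Viability from ATP by CellTiter-Glo luminescence; normalised to DMSO (100%) and media-only (0%) wells.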
# [5] = Quantitative High-Throughput drug screen in 47 multiple myeloma cell lines against the NCATS MIPE library collection: KMS28BM_JCRB cell viability assay (AID 1919874); also: nearly all actives have a fitted effect of over 35% in size
# Method in brief: as §1
# [6] = qHTS drug screen for cell cycle checkpoint inhibitors in PARPi-resistant BRCA-mutant ovarian cancer cell lines. (AID 1963452; calls by dose curve; also: potency is read from the fitted curve at half-maximal effect); conditions: PEO1/OlaR viability, CellTiter-Glo luminescence, 96 h; for Z-AUC: stronger effect = lower value
# Method in brief: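 PEO1, PEO4 and PEO1/OlaR ovarian cancer cells, 600 per well, exposed 96 h at 37C to a dilution series. Viability read by CellTiter-Glo luminescence, normalized to DMSO and empty wells; activity summarized as Z-AUC.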
# [7] = qHTS for identification of novel therapeutic agents for treatment of microphthalmiaassociated transcription factor (MiT) renal cell carcinoma (RCC) (AID 1963991); conditions: CellTiter-Glo, 48 h, stronger effect = lower value
# Method in brief: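 Three TFE3-fusion RCC lines (UOK109, UOK124, UOK145), 500 cells/well in complete medium, were treated with MIPE 4.0 compounds for 48 hours at 37 C. Viability was by CellTiter-Glo luminescence, normalized to DMSO (100%) and empty wells (0%); curves fitted over 11 concentrations.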
# [8] = Quantitative High-Throughput drug screen in 47 multiple myeloma cell lines against the NCATS MIPE library collection: XG1_PLB cell viability assay (AID 1919866); also: nearly all actives have a fitted effect of over 35% in size; also: potency is read from the fitted curve at half-maximal effect
# Method in brief: as §1
# [9] = Quantitative High-Throughput drug screen in 47 multiple myeloma cell lines against the NCATS MIPE library collection: VP6_DJ cell viability assay (AID 1919867); also: nearly all actives have a fitted effect of over 40% in size
# Method in brief: as §1
# [10] = qHTS profiling for inhibitors of Plasmodium falciparum proliferation (AID 504749); also: nearly all actives have a fitted effect of over 60% in size; also: potency is read from the fitted curve at half-maximal effect;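 as to activity, negative = inhibition: 0% = DMSO vehicle and full inhibition = artemisinin control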; conditions: P. falciparum in erythrocytes, SYBR Green DNA, 72 h
# Method in brief: (§2)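 SYBR Green fluorescence (ex 485 nm, em 535 nm) reports parasite DNA after 72 h compound exposure of infected red cells at 0.3% parasitemia, 2.5% hematocrit; signal normalized to 0.29 uM artemisinin and vehicle wells.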
# [11] = test system: 3D7; assay: as above; conditions: P. falciparum in erythrocytes, SYBR Green DNA, 72 h; series mostly up to 28.7 µM
# Method in brief: as §2
# [12] = target: Cytochrome P450 3A4 (Homo sapiens) (UniProt P08684); assay: qHTS for inhibitors of CYP3A4 against the NCATS DSHEA and TCM libraries (AID 1919971);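 also: % is scaled to controls: 0 for no effect and ±100 for the full control effect; inhibition lowers luminescence from luciferin made by CYP3A4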
# Chain of Cytochrome P450 3A4 (Homo sapiens) (P08684 whole entry, looked up, canonical isoform): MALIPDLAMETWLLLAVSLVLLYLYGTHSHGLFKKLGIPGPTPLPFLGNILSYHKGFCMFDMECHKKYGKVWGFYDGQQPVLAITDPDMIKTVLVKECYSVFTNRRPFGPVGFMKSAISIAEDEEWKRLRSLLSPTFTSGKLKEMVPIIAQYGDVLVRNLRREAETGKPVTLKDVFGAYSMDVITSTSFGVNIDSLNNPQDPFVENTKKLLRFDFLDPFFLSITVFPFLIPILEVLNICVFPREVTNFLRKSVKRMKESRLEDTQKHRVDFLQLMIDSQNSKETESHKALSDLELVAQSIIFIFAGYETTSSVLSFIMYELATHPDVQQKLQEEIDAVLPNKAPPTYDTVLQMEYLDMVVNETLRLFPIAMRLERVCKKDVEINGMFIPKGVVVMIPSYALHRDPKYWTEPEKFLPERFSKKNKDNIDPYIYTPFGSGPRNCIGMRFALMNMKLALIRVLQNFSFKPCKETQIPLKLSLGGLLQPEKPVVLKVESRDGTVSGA
# Method in brief: (§3)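 Isoform-specific enzyme and substrate levels; enzyme-free wells as background. Reaction: 1x NADPH regenerating system, 30-45 min, room temperature, shielded from light; luminescent detection reagent added, 30 min.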
# [13] = target: Cytochrome P450 2D6 (Homo sapiens) (UniProt P10635); assay: qHTS for inhibitors of CYP2D6 against the NCATS DSHEA and TCM libraries (AID 1919972); also: % is scaled to controls: 0 for no effect and ±100 for the full control effect
# Chain of Cytochrome P450 2D6 (Homo sapiens) (P10635 whole entry, looked up): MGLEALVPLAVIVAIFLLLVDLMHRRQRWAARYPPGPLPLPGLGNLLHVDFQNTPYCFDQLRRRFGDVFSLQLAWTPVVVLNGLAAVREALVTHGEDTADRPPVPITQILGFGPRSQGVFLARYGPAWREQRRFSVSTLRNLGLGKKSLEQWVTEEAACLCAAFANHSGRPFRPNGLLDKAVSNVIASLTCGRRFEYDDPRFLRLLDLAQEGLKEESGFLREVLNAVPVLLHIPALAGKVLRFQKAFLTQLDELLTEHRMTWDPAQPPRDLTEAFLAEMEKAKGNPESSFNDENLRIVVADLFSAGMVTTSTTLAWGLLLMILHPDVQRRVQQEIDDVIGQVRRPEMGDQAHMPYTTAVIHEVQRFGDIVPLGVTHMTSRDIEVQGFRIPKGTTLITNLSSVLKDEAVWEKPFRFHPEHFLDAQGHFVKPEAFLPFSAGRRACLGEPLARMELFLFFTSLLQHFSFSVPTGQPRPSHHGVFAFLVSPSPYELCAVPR
# Method in brief: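 qHTS, concentration–response format with most substances from 19.5 nM. CYP2D6 + pro-luciferin substrate, 15 min with compound, then 1x NADPH regen, 30–45 min RT dark. Glo detection 30 min, luminescence. Quinidine control.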
# [14] = target: Cytochrome P450 2C9 (Homo sapiens) (UniProt P11712); assay: qHTS for inhibitors of CYP2C9 against the NCATS DSHEA and TCM libraries (AID 1919973);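 also: luminogenic pro-luciferin CYP2C9 substrate turned into luciferin with NADPH regeneration; % is scaled to controls: 0 for no effect and ±100 for the full control effect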
# Chain of Cytochrome P450 2C9 (Homo sapiens) (P11712 whole entry, looked up): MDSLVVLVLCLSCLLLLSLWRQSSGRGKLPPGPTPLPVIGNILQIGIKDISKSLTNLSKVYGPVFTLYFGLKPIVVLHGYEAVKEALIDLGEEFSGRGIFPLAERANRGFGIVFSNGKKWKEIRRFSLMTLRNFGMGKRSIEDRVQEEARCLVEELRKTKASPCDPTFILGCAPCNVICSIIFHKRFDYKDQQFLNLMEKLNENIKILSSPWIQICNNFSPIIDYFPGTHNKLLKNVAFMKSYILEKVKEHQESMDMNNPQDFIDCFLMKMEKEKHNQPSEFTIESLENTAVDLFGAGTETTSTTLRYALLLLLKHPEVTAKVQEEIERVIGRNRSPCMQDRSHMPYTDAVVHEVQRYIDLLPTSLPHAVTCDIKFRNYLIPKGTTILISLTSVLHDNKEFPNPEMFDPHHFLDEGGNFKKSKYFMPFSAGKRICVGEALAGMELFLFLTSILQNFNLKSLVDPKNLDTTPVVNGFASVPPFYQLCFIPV
# Method in brief: as §3
# [15] = target: Cytochrome P450 2C19 (Homo sapiens) (UniProt P33261); assay: qHTS for inhibitors of CYP2C19 against the NCATS DSHEA and TCM libraries (AID 1919974);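 also: luminescence from luciferin released by CYP2C19 oxidation of a pro-luciferin substrate; % is scaled to controls: 0 for no effect and ±100 for the full control effect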
# Chain of Cytochrome P450 2C19 (Homo sapiens) (P33261 whole entry, looked up): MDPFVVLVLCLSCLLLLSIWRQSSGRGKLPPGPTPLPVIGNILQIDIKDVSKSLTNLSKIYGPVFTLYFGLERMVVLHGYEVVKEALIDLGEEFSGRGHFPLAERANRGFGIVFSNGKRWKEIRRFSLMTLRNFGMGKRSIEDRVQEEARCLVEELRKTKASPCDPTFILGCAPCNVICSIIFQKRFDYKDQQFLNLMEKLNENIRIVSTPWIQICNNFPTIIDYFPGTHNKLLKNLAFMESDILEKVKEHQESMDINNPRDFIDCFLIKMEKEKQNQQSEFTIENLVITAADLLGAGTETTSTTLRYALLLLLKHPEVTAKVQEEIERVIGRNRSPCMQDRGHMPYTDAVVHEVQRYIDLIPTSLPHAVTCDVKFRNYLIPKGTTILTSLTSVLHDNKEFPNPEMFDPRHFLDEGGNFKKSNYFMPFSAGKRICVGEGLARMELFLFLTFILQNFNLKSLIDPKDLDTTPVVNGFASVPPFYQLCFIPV
# Method in brief: as §3
# [16] = target: Cytochrome P450 1A2 (Homo sapiens) (UniProt P05177); assay: qHTS for inhibitors of CYPIA2 against the NCATS DSHEA and TCM libraries (AID 1919976);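 also: light from luciferin formed by CYP1A2 from a pro-luciferin substrate; % is scaled to controls: 0 for no effect and ±100 for the full control effect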
# Chain of Cytochrome P450 1A2 (Homo sapiens) (P05177 whole entry, looked up): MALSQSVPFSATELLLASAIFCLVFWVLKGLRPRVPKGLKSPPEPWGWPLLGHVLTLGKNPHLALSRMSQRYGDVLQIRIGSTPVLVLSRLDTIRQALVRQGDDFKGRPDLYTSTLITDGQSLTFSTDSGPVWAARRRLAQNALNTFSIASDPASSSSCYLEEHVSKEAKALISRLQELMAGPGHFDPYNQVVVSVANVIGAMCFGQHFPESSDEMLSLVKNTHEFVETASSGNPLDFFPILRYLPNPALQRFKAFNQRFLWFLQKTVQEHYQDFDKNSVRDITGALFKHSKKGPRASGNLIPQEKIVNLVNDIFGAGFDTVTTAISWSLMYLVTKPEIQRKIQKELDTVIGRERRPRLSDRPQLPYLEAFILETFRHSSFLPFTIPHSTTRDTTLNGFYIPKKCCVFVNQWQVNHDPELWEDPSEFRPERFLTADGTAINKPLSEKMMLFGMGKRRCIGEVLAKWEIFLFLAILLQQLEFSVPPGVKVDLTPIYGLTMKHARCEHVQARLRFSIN
# Method in brief: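 Furafylline served as the plate control. Compounds met CYP1A2 and pro-luciferin substrate 15 min before NADPH regeneration solution (1x) was added; after 30-45 min at RT, P450-Glo reagent was added for 30 min and luminescence was measured.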
# [17] = KB-8-5-11 P-gp reporter qHTS against the NCATS DSHEA and TCM libraries (AID 1919977); also: 0% is about no effect
# Method in brief: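 CellTiter-Glo luminescence after ~72 h exposure at 37C gave viability of KB-8-5-11 cells, the P-gp-overexpressing subline. Substances were titrated; colchicine was omitted from assay medium.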
# [18] = Quantitative High-Throughput drug screen in 47 multiple myeloma cell lines against the NCATS MIPE library collection: U266_ATCC cell viability assay (AID 1919864); also: nearly all actives have a fitted effect of over 35% in size; also: potency is read from the fitted curve at half-maximal effect
# Method in brief: as §1
# [19] = Quantitative High-Throughput drug screen in 47 multiple myeloma cell lines against the NCATS MIPE library collection: UTMC2_PLB cell viability assay (AID 1919868); also: nearly all actives have a fitted effect of over 55% in size
# Method in brief: as §1
# [20] = Quantitative High-Throughput drug screen in 47 multiple myeloma cell lines against the NCATS MIPE library collection: KMS11_JCRBsus cell viability assay (AID 1919873); also: nearly all actives have a fitted effect of over 50% in size
# Method in brief: as §1
# [21] = measured here: PEO1 parental Z-AUC
# [22] = TFE3-RCC UOK109 viability, measured here: UOK109 Z-AUC
# [23] = TFE3-RCC viability, measured here: UOK124 Z-AUC
# [24] = TFE3-RCC viability, measured here: UOK145 Z-AUC
# [25] = at 28.7 µM (top of the series), parasite line A
# [26] = at 28.7 µM (top of the series), parasite line B
# [27] = at 12.8 µM (top of the series), parasite line A
# [28] = at 12.8 µM (top of the series), parasite line B
smiles,measurement,setting,value
CC(NC(C)(C)C)C(=O)c1cccc(Cl)c1 (configuration not stated),Potency,[1],inactive
same,Potency,[2],inactive
same,Potency,[3],20.9 µM (active)
same,outcome,[4],inactive
same,outcome,[5],inactive
same,Z-AUC,[6],-0.176 (inactive)
same,Z-AUC,[6]; [21],0.0369
same,Z-AUC,[6]; measured here: PEO4 Z-AUC,1.02
same,z-score,[7]; [22],0.679
same,z-score,[7]; [23],0.615
same,z-score,[7]; [24],0.622
O=P1(N(CCCl)CCCl)NCCCO1 (configuration not stated),Potency,[1],inactive
same,Potency,[8],14.8 µM (active)
same,Potency,[9],inactive
same,outcome,[4],inactive
same,Z-AUC,[6],1.32 (inactive)
same,Z-AUC,[6]; [21],1.49
same,Z-AUC,[6]; measured here: PEO4 Z-AUC,1.45
same,z-score,[7]; [22],0.655
same,z-score,[7]; [23],0.953
same,z-score,[7]; [24],1.4
same,"activity, negative = inhibition",[10]; [25],11.3% (inactive)
same,"activity, negative = inhibition",[10]; [26],6.9% (inactive)
same,Potency,[11],inactive
CCCCCCCCCCCCCCCCCC(=O)O,outcome,[12],inactive
same,outcome,[13],inactive
same,outcome,[14],inactive
same,outcome,[15],inactive
same,outcome,[16],inactive
same,outcome,[17],inactive
CC(C)=CCC[C@@](C)(O)[C@H]1CC=C(C)CC1,outcome,[17],inactive
CN1C(=O)COc2c(C(=O)NC3CN4CCC3CC4)cc(Cl)cc21 (configuration not stated),Potency,[18],inactive
same,Potency,[1],inactive
same,Potency,[8],inactive
same,Potency,[9],inactive
same,Potency,[2],inactive
same,Potency,[3],inactive
same,outcome,[4],inactive
same,Z-AUC,[6],-0.165 (inactive)
same,Z-AUC,[6]; [21],-0.0882
same,Z-AUC,[6]; measured here: PEO4 Z-AUC,0.485
same,"activity, negative = inhibition",[10]; [25],7.89% (inactive)
same,"activity, negative = inhibition",[10]; [26],7.46% (inactive)
same,Potency,[11],inactive
C[C@]12Cc3cn[nH]c3C[C@@H]1CC[C@@H]1[C@@H]2CC[C@@]2(C)[C@H]1CC[C@]2(C)O,Z-AUC,[6],1.25 (inactive)
same,Z-AUC,[6]; [21],0.915
same,Z-AUC,[6]; measured here: PEO4 Z-AUC,1.64
CCC1(c2ccc(N)cc2)CCC(=O)NC1=O (configuration not stated),Potency,[18],1.32 µM (active)
same,Potency,[1],inactive
same,Potency,[8],inactive
same,Potency,[19],inactive
same,Potency,[3],inactive
same,outcome,[4],inactive
same,outcome,[5],inactive
same,Z-AUC,[6],1.39 (inactive)
same,Z-AUC,[6]; [21],0.942
same,Z-AUC,[6]; measured here: PEO4 Z-AUC,1.02
CC(C)c1cccc(C(C)C)c1O,Potency,[18],inactive
same,Potency,[1],inactive
same,Potency,[8],inactive
same,Potency,[9],inactive
same,Potency,[19],inactive
same,Potency,[2],inactive
same,Potency,[3],inactive
same,outcome,[4],inactive
same,Potency,[20],inactive
same,outcome,[5],inactive
same,Z-AUC,[6],0.183 (inactive)
same,Z-AUC,[6]; [21],0.696
same,Z-AUC,[6]; measured here: PEO4 Z-AUC,0.584
same,z-score,[7]; [22],-1.1
same,z-score,[7]; [23],0.663
same,z-score,[7]; [24],0.666
same,"activity, negative = inhibition",[10]; [25],13.6% (inactive)
same,"activity, negative = inhibition",[10]; [26],4.13% (inactive)
same,Potency,[11],inactive
O=C(O)c1cc(O)c(O)c(O)c1,outcome,[17],inactive
NNC(=O)c1ccncc1,outcome,[17],inactive
Cc1ccc(C(C)C)c(O)c1,outcome,[17],inactive
NC(=O)c1cnccn1,outcome,[17],inactive
COc1cccc2c1C(=O)c1c(O)c3c(c(O)c1C2=O)C[C@@](O)(C(=O)CO)CC3OC1CC(N2CCOC(OC)C2)C(O)C(C)O1 (some centres not stated),Potency,[6],0.0078 µM (active)
same,Z-AUC,[6]; [21],-3.26
same,Z-AUC,[6]; measured here: PEO4 Z-AUC,-2.98
CCCCC/C=C\C/C=C\C/C=C\C/C=C\CCCC(=O)NCC(=O)O,"activity, negative = inhibition","[10]; at 2.67 µM (top of the series), parasite line A",-21.1% (inactive)
same,"activity, negative = inhibition","[10]; at 2.67 µM (top of the series), parasite line B",4.55% (inactive)
CNC(C)(C)Cc1ccccc1,"activity, negative = inhibition",[10]; [27],5.96% (inactive)
same,"activity, negative = inhibition",[10]; [28],5.61% (inactive)
COC1CC(=C(c2cccs2)c2cccs2)C[N+](C)(C)C1 (configuration not stated),Potency,[10]; parasite line B,4.47 µM (active)
CC(C)(C)NCC(O)c1cc(Cl)c(N)c(C(F)(F)F)c1 (configuration not stated),Potency,[10]; parasite line B,4.47 µM (active)
O=c1oc2ccccc2c(O)c1Cc1c(O)c2ccccc2oc1=O,"activity, negative = inhibition",[10]; [27],7.78% (inactive)
same,"activity, negative = inhibition",[10]; [28],2.51% (inactive)
COc1c2c(cc3c1OCO3)CCN(C)C2,"activity, negative = inhibition",[10]; [27],4.79% (inactive)
same,"activity, negative = inhibition",[10]; [28],6.97% (inactive)
O=C(N/N=C/c1ccc([N+](=O)[O-])o1)c1cc([N+](=O)[O-])cc([N+](=O)[O-])c1O,Potency,[10]; parasite line A,0.447 µM (active)
same,Potency,[10]; parasite line B,0.0708 µM (active)
CN1C[C@H](C(=O)N[C@]2(C)O[C@@]3(O)[C@@H]4CCCN4C(=O)[C@H](Cc4ccccc4)N3C2=O)C=C2c3cccc4[nH]cc(c34)C[C@H]21,Potency,[10]; parasite line A,1.41 µM (active)
same,Potency,[10]; parasite line B,1.58 µM (active)
